According to ChEMBL document CHEMBL1157539, “Thousands of chemical starting points for antimalarial lead identification” (Nature, 2010):

System: HepG2
Assay: GSK_TCMDC: Percent inhibition of human HepG2 cell line. Test compounds present at 10uM.
Type: functional

SMILES | Inhibition [%]
CC(C)(C)SCC(O)Cn1c2ccc(Br)cc2c2cc(Br)ccc21 (centres undefined) | 4
Clc1ccc2c(NN=Cc3ccccc3)ccnc2c1 | 0
O=C(Nc1cccc(-c2nn3ccccc3c2-c2ccnc(Nc3ccc(NCCCN4CCOCC4)c(F)c3)n2)c1)c1c(F)cccc1F | 86
CCCCCc1cnc2nc(N)nc(N)c2c1.O=S(=O)(O)CCO | 72
O=C(Nc1cccc(-c2nc3ccccc3[nH]2)c1)c1ccc(-c2cccc([N+](=O)[O-])c2)o1 | 22
Cc1cccc2nc(-c3ccc(-c4cccc(NC(=O)c5cncn5C)c4)s3)[nH]c12 | 13
COc1cc(OC)c(NC(=O)COc2ccc(C)cc2)cc1Cl | 0
Cl.N=C(NCCc1ccc(Cl)c(Cl)c1)c1ccc2ccccc2c1 | 60
O=C(O)C(F)(F)F.c1cncc(CCNCc2ccc(-c3ccc(-c4nc5ccccc5[nH]4)s3)cc2)c1 | 35
Cc1[nH]c(C)c(-c2ccc(OCc3ccc(F)cc3)cc2)c(=O)c1Br | 16
COc1ccc2nccc([C@@H](O)CN3CCC(NC(=O)c4cc5cccnc5[nH]4)CC3)c2c1.Cl | 0
CCOC(=O)[C@H](Cc1cccc2ccccc12)NC(=O)[C@H](CCC(=O)OC(C)(C)C)NC(=O)c1ccc(N(C)Cc2cnc3nc(N)nc(N)c3n2)cc1 | 66
Cc1ccc(NC(=O)c2cccc(C#N)c2)cc1-c1ccc(C(=O)Nc2ccncc2)cc1 | 38
CC(C)Cn1c(Sc2ccc(C#N)c([N+](=O)[O-])c2)nnc1-c1ccccc1 | 17
